GDH-TPI counter-1 – counter-screen for M. tuberculosis FBA inhibitors: GDH-TPI coupled enzymes | GDH-TPI coupled enzyme counterscreen, NADH absorbance | 1.2% of 360,000 active | inhibition, % at 4.8 µM; in the data active = inhibition above about 30%;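 also: 0% = DMSO wells and 100% = wells lacking the enzyme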
PrPC surface inh – cell surface PrPC inhibition, primary TR-FRET screen; TR-FRET read-out; inhibition, % at 13.8 µM; 0.43% of 370,000 active; P04156; in the data active = inhibition above about 24%; also: 0% = median of the test wells and 100% = reference compound wells
BJeLR viability – BJeLR cell viability loss; BJeLR (HRASV12) viability, CellTiter-Glo ATP luminescence, 48 h; inhibition, % (concentration not given with the values); 0.17% of 300,000 active; AID 1554; in the data active = inhibition above about 50%
Mtb FBA inh – inhibitors of M. tuberculosis fructose-bisphosphate aldolase; purified M. tuberculosis FBA, fluorescence read-out; P9WQA3; inhibition, % at 1 µM; AID 588726; 2.3% of 360,000 active;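 also: 0% = vehicle and 100% = reference inhibitor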
Target sequence (P9WQA3 whole entry, looked up): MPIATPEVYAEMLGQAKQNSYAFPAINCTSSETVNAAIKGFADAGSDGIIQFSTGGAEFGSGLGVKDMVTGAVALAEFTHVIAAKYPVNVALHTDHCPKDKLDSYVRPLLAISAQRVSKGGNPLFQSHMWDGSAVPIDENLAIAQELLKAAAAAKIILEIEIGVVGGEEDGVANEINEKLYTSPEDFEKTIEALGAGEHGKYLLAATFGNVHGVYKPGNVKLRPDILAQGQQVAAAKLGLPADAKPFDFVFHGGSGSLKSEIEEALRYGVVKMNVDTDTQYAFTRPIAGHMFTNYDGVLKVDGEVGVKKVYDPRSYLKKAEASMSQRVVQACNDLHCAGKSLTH
RecA intein inh – inhibitors of M. tuberculosis RecA intein splicing. cell-free RecA intein splicing, fluorescence. P9WHJ3. inhibition, % (no concentration beside the values). 0.75% of 290,000 active; in the data active = inhibition above about 30%;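 also: 0% = vehicle wells and 100% = reference inhibitor control wells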
Mtb FBA confirm – confirmation of M. tuberculosis fructose-bisphosphate aldolase inhibitors. shares compounds with Mtb FBA inh. purified M. tuberculosis FBA, fluorescence read-out. inhibition, % at 1 µM. 78% of 5,600 active. AID 651616;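 also: 0% = vehicle wells and 100% = reference inhibitor wells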
GDH-TPI counter-2 – inhibits GDH-TPI coupling enzymes, flagging Mtb FBA hits; shares compounds with Mtb FBA inh; GDH-TPI coupled enzyme counterscreen, fluorescence; inhibition, % at 1 µM; 81% of 5,600 active; in the data active = inhibition above about 10%
Starred values were filed as active, the others as inactive; i = inactive; x = not tested or not shown; + = active, no number. In the library only some 4.2% were active in any assay of this set; here they are far more common. Rule as the data show it, unless noted: active = inhibition above about 27%; inactive = the rest.

SMILES	GDH-TPI counter-1	PrPC surface inh	BJeLR viability	Mtb FBA inh	RecA intein inh	Mtb FBA confirm	GDH-TPI counter-2
O=C(OC12CCCN(C1)/C(=C/c1cccc(Cl)c1)C2)c1ccc(Cl)cc1 (stereo not given)	x	3	x	x	x	x	x
CCC(=O)N/C(N)=N/c1nc(C)c2cc(OC)ccc2n1	6	-4	14	40*	-5	+	+
Cc1nc(SCC(=O)N2CCN(c3ccccc3)CC2)c2oc3ccccc3c2n1	9	-4	-1	31*	2	+	+
COc1cccc(CNC(=O)[C@H]2CCCN2C(=O)[C@H]2CCCN2C(=O)OC(C)(C)C)c1	x	2	x	x	x	x	x
COc1ccc(C(CNC(=O)c2ccc(-n3cnnn3)cc2)N2CCOCC2)cc1 (stereo not given)	5	-1	4	43*	2	175*	153*
Cc1ccc(C2=NOC3(CC(=O)N(c4ccc(C)cc4)C3=O)C2)cc1 (stereo not given)	28	2	-8	29*	x	43*	38*
CCCCN1C(=O)N2Cc3ccccc3C2CS1(=O)=O (stereo not given)	x	3	x	x	x	x	x
O=C(CN1C(=O)c2cccc3cccc(c23)C1=O)NCCCO	17	-33	0	52*	-1	27	24*
Cc1c(CC(=O)O)c(=O)oc2c(C)c(OCc3ccccc3Br)ccc12	3	0	-3	0	3	x	x
Cc1cc(C(=O)COC(=O)c2ccccc2NCCO)c(C)n1CC1CCCO1 (stereo not given)	16	3	-5	29*	2	+	+
COCCN1CC(O)=C(c2nc3ccccc3c(=O)[nH]2)C1=N	20	5	7	46*	-1	x	+
COc1cc(/C=C2\SC(N)=NC2=O)ccc1OCC(=O)Nc1ccc(C)cc1	20	-13	-9	-1	-3	x	x
CC(C)(C)NC(=O)[C@H](c1cccnc1)N(C(=O)c1ccco1)c1ccc(C(C)(C)C)cc1	x	-2	x	x	x	x	x
CN1CCN(C(=O)c2ccc(-c3cccs3)s2)CC1	13	-15	-4	50*	-3	23	18*
O=c1[nH]c(=O)n(Cc2ccccc2)c2nc(-c3ccc(C(F)(F)F)cc3)n(CCO)c12	6	1	-1	69*	-5	134*	115*
O=C(O)CN1C(=O)/C(=C/c2ccccc2Br)Oc2ccccc21	8	4	7	83*	-7	-5	-5
Cc1oc2c(O)c(O)ccc2c(=O)c1-c1ccc(Cl)cc1	15	3	-6	-2	-5	x	x
COc1ccc(C)c2sc(=NC(=O)c3cccc(N4C(=O)CCC4=O)c3)n(C)c12	13	13	7	-1	-1	x	x
CCc1cc(=O)oc2cc(C)cc(OCC(=O)NCc3cccnc3)c12	-1	-4	-2	72*	0	+	+
COc1cc2c(cc1OC)CN(CC(O)c1ccccc1)CC2 (stereo not given)	8	-11	-4	57*	-100	41*	33*
CCOc1ccc(C(=O)NCC(=O)OCc2csc(-c3ccccc3)n2)cc1	8	-1	-3	29*	1	194*	166*
CC(C)[C@H](NC(=O)c1cccs1)C(=O)N1CCC[C@H]1C(=O)NCc1ccccc1	x	5	x	x	x	x	x
O=C(COc1ccc2c3c(c(=O)oc2c1)CCC3)NCCCN1CCCC1=O	16	-4	8	17	-3	x	x
COc1cccc2c(=O)c3ccoc3n(C)c12	22	0	14	40*	-2	75*	57*
Cc1cc(OC(C)C(=O)N2CCN(c3ccccc3)CC2)c2c(C)c(C)c(=O)oc2c1 (stereo not given)	4	4	11	8	0	x	x
O=C(NCCCO)c1ccc2[nH]c3ccccc3c2c1	2	-2	-7	36*	-2	125*	91*
CC(C)Cc1nc(C(N)=O)c2[nH]c(=O)n(-c3ccc(F)cc3)c2n1	2	9	2	10	-1	x	x
COc1ccc2oc(C(=O)OCC(=O)N(C)C3CCS(=O)(=O)C3)c(C)c2c1 (stereo not given)	9	-3	-3	45*	-1	73*	53*
Cn1cc(C(=O)N/N=C/c2cccc(O)c2)ccc1=O	5	-7	5	-1	0	x	x
O=C1c2ccccc2C(=O)c2c1cccc2N(CCO)CCO	10	-68	-10	1	5	x	x

Assay outcomes (PubChem)
